FBW7 activator – activators of human E3 ligase FBW7 | 0.13% of 650,000 active | Q969H0 | AlphaScreen FBW7–phospho-cyclin E peptide binding, activator screen | normalized activity (activation), % at 26.1 µM; in the data active = normalized activity above about 1.9%;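 note: purified mutant Fbw7 with reduced substrate affinity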
MITF inh – inhibitors of human MITF; O75030; 0.91% of 650,000 active; AlphaScreen MITF homodimerization, bead proximity signal; inhibition, % at 2.6 µM; in the data active = inhibition above about 50%;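 note: 0% = vehicle wells with protein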
TEAD-YAP block – TEAD-YAP interaction inhibition; 1.4% of 640,000 active; HEK-TIYL cells, TEAD-Gal4/YAP UAS-luciferase luminescence; inhibition, % at 9.12 µM; AID 1259422; in the data active = inhibition above about 32%;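 note: 0% = median of test compound wells and 100% = reference inhibitor wells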
GPR151 ag – activates the human receptor GPR151. activation, % at 11.2 µM. Q8TDV0. PathHunter beta-arrestin GPR151 cells, luminescence. 1% of 650,000 active; in the data active = activation above about 4.9%;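 note: 0% = median of compound wells and 100% = cells with positive control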
Target sequence (Q8TDV0 whole entry, looked up): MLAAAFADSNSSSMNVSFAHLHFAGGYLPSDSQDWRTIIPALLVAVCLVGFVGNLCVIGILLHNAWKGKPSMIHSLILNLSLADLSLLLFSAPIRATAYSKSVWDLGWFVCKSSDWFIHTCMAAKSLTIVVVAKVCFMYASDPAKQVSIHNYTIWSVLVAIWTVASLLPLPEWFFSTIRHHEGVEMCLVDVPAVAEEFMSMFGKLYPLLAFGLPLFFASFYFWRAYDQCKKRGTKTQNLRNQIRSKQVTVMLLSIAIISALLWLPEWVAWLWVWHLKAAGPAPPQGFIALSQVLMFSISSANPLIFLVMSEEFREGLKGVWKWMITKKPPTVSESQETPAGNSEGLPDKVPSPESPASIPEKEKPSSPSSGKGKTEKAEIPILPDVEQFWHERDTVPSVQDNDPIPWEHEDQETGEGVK
MITF inh conf – human MITF inhibition, confirmation | 16% of 4,700 active | shares compounds with MITF inh | inhibition, % at 2.6 µM | AlphaScreen MITF homodimerization, biotin/His-MITF beads;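 active = inhibition above a cutoff derived from the DMSO control wells, cut at about 28% in these data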;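 note: 0% = MITF dimer wells with DMSO only; inhibitors lower the bead chemiluminescence by keeping MITF from dimerizing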
AlphaScreen DR – AlphaScreen optical interference, dose response counter-screen | 6% of 480 active | IC50, µM | AlphaScreen optical interference counterscreen, cell-free | shares compounds with MITF inh; call rule not given here
AlphaScreen intf2 – optically interferes with AlphaScreen signal; shares compounds with MITF inh; LysRS AlphaScreen counterscreen, signal interference, triplicate; inhibition, % at 2.6 µM; 7.6% of 4,700 active; AID 1259376;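 active = inhibition above a cutoff derived from the DMSO control wells, cut at about 30% in these data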
* = called active by the depositor; / = no result given; ! = not active in a repeat. This is a sample that favours compounds with a hit; in the whole collection about 3.5% have one here.

SMILES	FBW7 activator	MITF inh	TEAD-YAP block	GPR151 ag	MITF inh conf	AlphaScreen intf2	others
C/C(Cn1nnc2ccccc21)=N/OC(=O)c1ccccc1C	0	-6	-3	-1	/	/
O=C(Nc1ccc(F)c(F)c1F)c1ccc(CO)cc1	0	3	-18	-2	/	/
CCN1CCN(CCOc2ccc3ccccc3c2Cl)CC1	0	58*	-2	0	11	19
CC(C)(C)NC(=O)c1cc(-c2ccco2)[nH]n1	0	7	0	-2	/	/
COC(=O)c1ccc2c(c1)C1C=CCC1C(c1ccc([N+](=O)[O-])cc1)N2 (configuration not stated)	0	-6	-4	0	/	/
COc1ccc(C(=O)N(C)CCc2ccccn2)cc1	0	71*	-4	4	4	2
O=c1c(O)c(-c2ccc(O)cc2O)oc2cc(O)cc(O)c12	0	67*!	0	0	43*	-7	AlphaScreen DR=>6.5
Cc1cc(Br)ccc1OCCOCCn1ccnc1	0	63*	-6	-2	3	8
COc1ccc(C2NC(C(=O)O)C3C(=O)N(c4ccc(F)cc4)C(=O)C23)c(OC)c1 (configuration not stated)	0	-5	4	1	/	/
CC(=O)N(C1=C(N2CCCC2)C(=O)c2ccccc2C1=O)c1ccc(Cl)c(Cl)c1	0	21	14	-3	/	/
N#CCCn1cc(CNCc2ccccc2)c(-c2ccc(F)cc2)n1	0	8	4	0	/	/
O=C(c1cccc(F)c1)N1CCN(Cc2cccnc2)CC1	0	87*	-3	0	-4	0
CC(COc1ccc2ccccc2c1)Nc1cc(Cl)ncn1 (configuration not stated)	0	17	2	-1	/	/
COc1ccc(C(CNCC(=O)Nc2ccccc2-c2ccccc2)N2CCOCC2)cc1 (configuration not stated)	0	83*	5	-1	-15	-1
COC(=O)CCN1CCN(S(=O)(=O)c2ccccc2Br)CC1	0	85*	7	0	-4	-1
CN(C)CC(C)(C)CNCC(=O)Nc1ccc(F)c(F)c1F	0	70*	1	0	1	-2
CN1CCN(CC(O)Cn2cc(/C=N/O)c3ccccc32)CC1 (configuration not stated)	0	59*	-3	-2	13	11
CCC(C)c1ccc(OCCN2CCN(CC)CC2)cc1 (configuration not stated)	0	56*	3	1	8	11
COc1ccc(NC(=O)c2cc(-c3ccccc3)nc3ccccc23)c(OC)c1	0	-7	8	0	/	/
COc1cccc(-n2c(SCC(=O)NC3CCCC3)nc3n[nH]c(C)c3c2=N)c1	0	4	5	0	/	/
CCOc1cc(C(=O)NCC(=O)NNc2ncnc(N)c2[N+](=O)[O-])cc(OCC)c1OCC	0	8	-8	-1	/	/
Nc1nonc1-c1noc(-c2ccccc2Br)n1	0	77*	-4	-1	8	12
O=C(Oc1ccc([N+](=O)[O-])c2cccnc12)c1ccc(F)cc1	0	60*	13	1	66*	100*
O=C(/C=C/c1ccco1)Nc1c[nH]c(=O)[nH]c1=O	1	52*	-23	-1	32*	16	AlphaScreen DR=>6.5
CCOC(=O)c1c(NC(=O)c2cccc(OCC)c2)sc2c1CCCC2	0	7	-3	0	/	/
SMILES	FBW7 activator	MITF inh	TEAD-YAP block	GPR151 ag	MITF inh conf	AlphaScreen intf2	others
O=C(NNC(=S)Nc1ccc(F)cc1F)c1cc(O)ccc1O	0	2	-16	-2	/	/
COc1ccc(CNC(=O)C2CC(=O)N(c3ccc(F)cc3)C2)cc1 (configuration not stated)	0	-1	6	0	/	/
CN1CCN(CCCCOc2cccc(C=O)c2)CC1	0	61*	-2	1	6	17
CCN(Cc1ccccc1)C(=O)C1CCN(Cc2cccc(OC)c2)CC1	0	52*	-4	-2	12	8
Cc1ccc(C)c2c1CC(C)(C)NC2=S	0	70*	0	-1	8	15
COc1ccc(C(=O)CSc2nc3ncnc(N)c3[nH]2)cc1	0	-11	-4	0	/	/
Cc1noc(C)c1CN1CCN(C(=O)c2cc(=O)c3ccccc3o2)CC1	0	10	-4	1	/	/
COc1cc(OC)c(OC)cc1CN1CCN(Cc2ccccc2Cl)CC1	0	75*	3	-1	8	14
N#Cc1ccc(CSc2nc3ccccc3c(=O)n2-c2ccccc2)cc1	0	4	-14	5	/	/
CCCCCn1c(=S)[nH]c2cc(C(=O)NCc3ccccc3Cl)ccc2c1=O	0	-2	-4	0	/	/
COc1cc(OC)c(OC)cc1CN1CCN(Cc2ccc(SC)cc2)CC1	1	52*	6	-1	4	-2
O=C(Cn1cncn1)N/N=C/c1ccc(Br)cc1	0	2	-3	3	/	/
Cn1c(CN2CCN(Cc3ccccc3)CC2)nc(=O)c2ccccc21	0	71*	-4	-1	-17	3
COC(=O)C1(O)CC(CC(C)C)=NN1C(=O)c1ccccc1 (configuration not stated)	0	71*	-21	0	0	-4
COc1ccc(OC)c(CN2CCC(N3CCCCC3)CC2)c1	0	52*	8	0	10	9
Oc1c(Cl)cc(CN2CCCCC2)c2cccnc12	-1	110*	83*	1	110*	101*
O=C(CCC(=O)Nc1ccccc1Cl)NNC(=S)NCC1CCCO1 (configuration not stated)	0	-8	6	0	/	/
Cc1ccc(C(=O)N/C(=C/c2ccc([N+](=O)[O-])o2)C(=O)O)cc1	0	70*	6	1	54*	5	AlphaScreen DR=>5.9
CN(C)CCCN(CCCN(C)C)Cc1ccc(F)c(Br)c1	0	53*	4	1	-13	-4
COc1ccc(CN2CCN(C(=O)CCC3CCCC3)CC2)c(OC)c1	0	48	2	0	/	/
O=C(N/N=C/c1ccccn1)C1=NNC(=O)C1CCO (configuration not stated)	-1	65*	-6	0	31*	96*
COc1cc(OC)c(OC)cc1CN1CCN(C2CCCCC2)CC1	0	67*	5	1	-2	-7
